# Experimental data as given in PubChem BioAssay AID485281 (National Center for Advancing Translational Sciences (NCATS), 2010).
# In all, about 350,000 compounds went through this assay and about 260 (0.074%) were called active. Entries that show only a call come without a potency. Roughly 8% stayed inconclusive and do not appear here. Calls come from the whole dose curve; as a rule, active = well fitted inhibition curve with a large enough effect; inconclusive = small, poorly fitted or top-dose-only effect; inactive = no such curve, though single readings can be large or run the other way. Only a selection was taken, and actives are over-represented in it overall.
# Target: Ferritin light chain (Equus caballus) (UniProt P02791)
# Sequence (P02791 2-175 limits assumed): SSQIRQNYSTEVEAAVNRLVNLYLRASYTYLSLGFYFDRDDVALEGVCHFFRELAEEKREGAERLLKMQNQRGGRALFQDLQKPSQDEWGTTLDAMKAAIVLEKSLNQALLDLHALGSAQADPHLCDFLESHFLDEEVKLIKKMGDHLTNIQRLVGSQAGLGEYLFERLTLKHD
# Experiment: qHTS Assay for Identification of Novel General Anesthetics; note: nearly all actives have a fitted effect of over 20% in size
# Details: apoferritin/1-aminoanthracene competitive binding, fluorescence; series mostly up to 77.5 µM
# Excerpt: Source: NIH Chemical Genomics Center [NCGC]
# Assay Submitter: Roderic Eckenhoff, University of Pennsylvania
# Screening Center PI: Christopher P. Austin, NIH
# Probe Development: NIH Chemical Genomics Center [NCGC]
# Anesthetic development has remained a largely empirical process. There are growing concerns about the cognitive effects of known general anesthetics and acceleration of the onset of neurodegenerative disease. The compounds' toxicity and multiple specific binding targets in the mammalian brain [4] has made them less attractive as drug leads. In this assay, a GABAergic mimetic model system, apoferritin and a profluorescent 1-aminoanthracene ligand (1-AMA), was used to construct a competitive binding assay for identification of novel general anesthetics. The assay was validated for 1-AMA using other known anesthetics, such as isoflurane (CID:3763) and propofol (CID: 4943), [6].
# [1] S.L. Bianchi, T. Tran, C. Liu, S. Lin, Y. Li, J.M. Keller, R.G. Eckenhoff, and M.F. Eckenhoff, Brain and behavior changes in 12-month-old Tg2576 and nontransgenic mice exposed to anesthetics. Neurobiol Aging 29 (2008) 1002-10.
# [2] Z. Xie, Y. Dong, U. Maeda, R.D. Moir, W. Xia, D.J. Culley, G. Crosby, and R.E. Tanzi, The inhalation anesthetic isoflurane induces a vicious cycle of apoptosis and amyloid beta-protein accumulation. J Neurosci 27 (2007) 1247-54.
# [3] P. Honegger, and J.M. Matthieu, Selective toxicity of the general anesthetic propofol for GABAergic neurons in rat brain cell cultures.
# [4] M.F. Eckenhoff, K. Chan, and R.G. Eckenhoff, Multiple specific binding targets for inhaled anesthetics in the mammalian brain. J Pharmacol Exp Ther 300 (2002) 172-9.
# [5] C.A. Butts, J. Xi, G. Brannigan, A.A. Saad, S.P. Venkatachalan, R.A. Pearce, M.L. Klein, R.G. Eckenhoff, and I.J. Dmochowski, Identification of a fluorescent general anesthetic, 1-aminoanthracene. Proc Natl Acad Sci U S A 106 (2009) 6501-6.
# [6] W.A. Lea, J. Xi, A. Jadhav, L. Lu, C.P. Austin, A. Simeonov, and R.G. Eckenhoff, A high-throughput approach for identification of novel general anesthetics. PLoS One 4 (2009) e7150.
# Three uL of reagents (free 1-AMA (50% saturated solution of 1-aminoanthracene
# in PBS) in columns 3, 4 as negative control and 1-AMA/apoferritin mixture (10 uM horse-spleen apoferritin in 50% saturated 1-aminoanthracene in PBS) in columns 1, 2, 5-48) was dispensed into 1536-well Greiner black assay plates. Compounds (23 nL) were transferred via Kalypsys pintool equipped with 1,536-pin array (10 nL slotted pins, V&P Scientific, San Diego, CA). Titration of the positive control, propofol, were delivered via pin transfer from separate control plates to the 2nd column of each assay plate. The starting concentration of the control, dissolved in DMSO, was at 160 mM, followed by two-fold dilution points in duplicate, for a total of 16 concentrations. The plates were incubated for 10 min at room temperature, and then read on an EnVision HTS multilabel reader (Perkin-Elmer, Waltham, MA) (end point read, 3 min/plate) using Fura2 BFP excitation filter (380 nm, bandwidth 10 nm) and fluorescein emission filter (535 nm, bandwidth 25 nm) set. A LANCE/DELFIA dichroic mirror with a cutoff wavelength at 400 nm was used to maximize signal accuracy and strength. Vehicle-only plates, with DMSO being pin-transferred to the entire column 5-48 compound area, were inserted uniformly at the beginning and the end of each library in order to monitor for and record any shifts in the background. Activity was computed as the normalized fluorescence response relative to free 1-AMA and 1-AMA/apoferritin complex values. Concentration-effect relationships were derived by using curve fitting algorithms developed in-house (http://ncgc.nih.gov/pub/openhts/). A four parameter Hill equation was fitted to the concentration-response data by minimizing the residual error between the modeled and observed responses.
# Potency is the fitted concentration of half-maximal effect.
row,Compound,Potency
1,CC(=O)N1CCCc2cc(S(=O)(=O)N3CCC(C(=O)NCc4ccc(C)cc4)CC3)ccc21,inactive
2,O=C(NCc1ccc(F)cc1)c1ccc(Cn2c(SCc3ccc(F)cc3)nc3cccnc32)cc1,inactive
3,COC(=O)CSc1ccc2nnc(CCNS(=O)(=O)c3ccc(C)cc3)n2n1,inactive
4,Cc1cccc2nc(-c3ccc(Cl)s3)c(Nc3ccc4c(c3)OCCO4)n12,inactive
5,CCOC(=O)C1CCN(c2csc3ccc(C)cc3c2=O)CC1,inactive
6,CN(C(=O)CSc1nc2ccccc2n1Cc1ccccc1C#N)c1ccccc1,inactive
7,Cc1cc(C(=O)Nc2cccc(C(F)(F)F)c2)c2c(C)nn(-c3cccc(F)c3)c2n1,inactive
8,COc1ccc(OCC(=O)Nc2cccc(C(=O)OCc3cc(=O)n4nc(C)sc4n3)c2)cc1,inactive
9,Cc1cc(=O)n(CC(=O)Nc2cccc([N+](=O)[O-])c2)c(-n2nc(C)cc2C)n1,inactive
10,COc1ccc(-n2ccn(CC(=O)Nc3ccc(C)c(C)c3)c(=O)c2=O)cc1OC,inactive
11,COc1ccc(Nc2cc(C(=O)NCCCN(C)c3ccccc3)c3ccccc3n2)c(OC)c1,inactive
12,Cc1cc(C)cc(-n2ccnc2SCC(=O)Nc2nc3ccccc3s2)c1,inactive
13,O=C(NCC12CC3CC(CC(C3)C1)C2)c1cc2nc(-c3ccccc3)cc(C(F)(F)F)n2n1,inactive
14,COc1ccccc1N1CCN(CCCNC(=O)c2cnn(-c3ccccc3Cl)c2C2CCN(C(=O)OC(C)(C)C)CC2)CC1,inactive
15,O=C(CN1c2ccccc2S(=O)(=O)c2ccccc21)Nc1cccc(C(F)(F)F)c1,inactive
16,CCOC(=O)c1cnc2c(C)cc(C)cc2c1Nc1ccc(N2CCOCC2)cc1,inactive
17,O=C(NCCNc1ccccc1[N+](=O)[O-])c1ccccc1F,inactive
18,CCN(CCCNC(=O)c1ccc(Sc2ccc(C)cc2)c(NC(C)=O)c1)c1cccc(C)c1,inactive
19,Cc1cc(=O)[nH]c(SCC(=O)N2c3ccccc3CC2C)n1 (stereo not drawn),14.1 µM (active)
20,CCCOc1ccc(C2c3c(oc4cc(C)c(C)cc4c3=O)C(=O)N2CCCN2CCOCC2)cc1 (stereo not drawn),35.5 µM (active)
21,CCOC(=O)c1ccc(NC(=O)c2c(NCc3cccs3)sc3c2CCCC3)cc1,inactive
22,Cn1c(SCC(=O)N2CCCc3ccccc32)ncc(C(=O)Nc2ccc(F)cc2)c1=O,inactive
23,COCCNS(=O)(=O)c1cc(-c2nn3c(C)nnc3c3ccccc23)ccc1C,inactive
24,CC1=C(C(=O)OCC2CCCCC2)C(c2c(F)cccc2Cl)CC(=O)N1 (stereo not drawn),inactive
25,CN(C)CCCn1c(-c2ccc(Cl)cc2)csc1=Nc1ccccc1,inactive

row,Compound,Potency
1,O=C(CSc1nc(-c2cccc(F)c2)[nH]c1-c1ccccc1)Nc1ccc2c(c1)OCO2,inactive
2,NC(=O)Nc1ccccc1C(=O)NCCc1ccccc1,inactive
3,O=C(O)c1ccccc1-c1ccccc1C(=O)NCCc1ccccc1,inactive
4,Cc1cc(F)ccc1NC1(c2ccccc2)C(=O)c2ccccc2C1=O,inactive
5,O=S(=O)(NCCc1nnc2ccc(SCc3ccc(Cl)cc3Cl)nn12)c1ccccc1,17.8 µM (active)
6,CCOc1ccc(CN2CCNC(=O)C2CC(=O)NCCCC2CCCC2)cc1 (stereo not drawn),31.6 µM (active)
7,Cc1ccc(C)c(NC(=O)CSC2=Nc3ccccc3N=C(c3ccc(F)cc3)C2)c1,inactive
8,COc1ccc(C)cc1NC(=O)COCc1cc(-c2cccs2)on1,inactive
9,Cc1ccc(-n2ncc3c(NCCCn4ccnc4)ncnc32)cc1Cl,inactive
10,CCc1cccc(C)c1NS(=O)(=O)c1ccc(-c2cc(C)no2)s1,inactive
11,COc1cc2nc(SCc3ccc(F)cc3)n3nc(CCn4c(C)nc5ccccc54)nc3c2cc1OC,inactive
12,Cc1c(NC(=S)NCc2ccc(F)cc2)cccc1[N+](=O)[O-],inactive
13,O=c1cc(-c2ccccc2)n2c(SCc3ccccc3)nnc2[nH]1,inactive
14,CCN(CC)c1ccc(NC(=O)CN2CCN(CC(=O)Nc3ccc(Cl)cc3)CC2)cc1,inactive
15,COc1ccc(CCNC(=O)CCCCn2c(=O)c3ccccc3n(Cc3ccccc3C)c2=O)cc1OC,inactive
16,Cc1ccc(-c2nc(SCc3ccc(Br)cc3)n3[nH]c(=O)cc3n2)cc1,inactive
17,CCOC(=O)c1ccc(CN(Cc2ccccc2)S(=O)(=O)c2ccc(Cl)cc2)cc1,inactive
18,COc1ccc(Nc2ncc3c(n2)CCN(C(=O)OC(C)(C)C)C3)cc1,inactive
19,Cc1c(-c2nsc(NC(=O)c3cccc(Cl)c3)n2)nnn1-c1ccccc1C(F)(F)F,inactive
20,CCOc1ccc(NC(=O)c2c(NC(=O)Cc3ccccc3)sc3c2CCCCC3)cc1,inactive
21,COc1ccc(C2C(=O)N(C3CCCCC3)CC(=O)N2Cc2ccccc2Cl)cc1OC (stereo not drawn),inactive
22,COc1cc(OC)c(C(=O)N2CCCC2)cc1OC,inactive
23,COC(=O)c1cc(OCC(=O)NC2CCCc3ccccc32)cc(C(=O)OC)c1 (stereo not drawn),inactive
24,O=C(NCC(c1cccnc1)N1CCc2ccccc21)c1cccc(C(F)(F)F)c1 (stereo not drawn),inactive
25,Cc1cccc(C(=O)Nc2ccc(-c3nc4ccccc4s3)c(C)c2)c1,inactive

row,Compound,Potency
1,CC(Nc1ccc(-c2nc(-c3ccco3)no2)cc1[N+](=O)[O-])c1ccccc1 (stereo not drawn),inactive
2,Cc1cccc(N2CCN(c3ccc(C(=O)O)cc3NC(=O)c3ccccc3F)CC2C)c1 (stereo not drawn),inactive
3,Cc1ccc(SCC(=O)Nc2ccc3oc(-c4ccccc4F)nc3c2)cc1,inactive
4,Cc1cccc(C(=O)Nc2ccc(S(=O)(=O)N3CCCCC3c3cccnc3)cc2)c1 (stereo not drawn),inactive
5,COc1ccc(-c2nc3nc(C)cc(C)n3c2Nc2c(C)cccc2C)cc1,inactive
6,CCOC(=O)Cn1c(=O)n(C2CCCCC2)c2nc(-c3cccc(OC)c3)nc(C(N)=O)c21,inactive
7,COc1ccc2c(c1)CCc1c(C(=O)Nc3cc(C)ccc3O)noc1-2,inactive
8,CCOC(=O)CN1C(C(=O)c2ccccc2)=C(OC(=O)C(C)(C)C)c2ccccc2S1(=O)=O,inactive
9,COc1ccc2[nH]c3c(c2c1)CCN(C(=O)CCC1CCCC1)C3c1ccc(F)cc1 (stereo not drawn),inactive
10,Cc1ccc(C(=O)N2CCCC2)c(F)c1F,inactive
11,COc1ccc(CNC(=O)Cc2coc3ccc(C(C)C)cc23)cc1,inactive
12,CCCCN(CC)C(=O)c1c[nH]c2ccc(S(=O)(=O)Nc3cccc(OC)c3)cc2c1=O,inactive
13,COc1ccc(CNC(=O)CCc2c(C)nn(-c3ccc(N4CCCC4)nn3)c2C)cc1,inactive
14,Cc1ccc2nc(CN3CCN(S(=O)(=O)c4ccc(C)c(C)c4)CC3)oc2c1,inactive
15,CC(C)c1ccc(NC(=O)Cn2c3ncccc3c(=O)n2-c2ccccc2)cc1,inactive
16,Cc1nn(C(C)C(=O)NCCc2ccccc2)c(=O)c2c1sc1ccccc12 (stereo not drawn),inactive
17,COc1cccc(Cn2c(SCc3ccc(C(=O)N4CCC(C)CC4)cc3)nc3ccncc32)c1,inactive
18,COc1ccc(-c2noc(-c3ccc(N4CCN(c5ccccc5)CC4)c([N+](=O)[O-])c3)n2)cc1OC,inactive
19,Nc1ccc(C(=O)OCC(=O)NC2CCS(=O)(=O)C2)cc1[N+](=O)[O-] (stereo not drawn),inactive
20,CCOc1ccccc1C(=O)Nc1ccc2c(c1)N(C)C(=O)c1ccccc1S2,inactive
21,CCOCCc1nn2c(=O)cc(COC(=O)CNC(=O)c3ccc(C(C)(C)C)cc3)nc2s1,inactive
22,COc1cc(OC)c(NC(=O)N2CC3CCCN3c3ccccc32)cc1Cl (stereo not drawn),inactive
23,Cc1ccc(F)c(NC(=O)CCc2ccccc2)c1,12.6 µM (active)
24,CCN(CC)S(=O)(=O)c1nnc(NC(=O)COc2ccccc2Cl)s1,inactive
25,Cc1ccc(-c2nnc(SCC(=O)NCc3ccccc3)nc2-c2ccc(C)cc2)cc1,inactive

row,Compound,Potency
1,O=C1CCCc2cc(S(=O)(=O)N3CCCC(C(=O)NCc4ccccc4)C3)ccc2N1 (stereo not drawn),inactive
2,COc1ccc(C2Sc3ccccc3NC3=C2C(=O)c2ccccc23)c(OC)c1OC (stereo not drawn),inactive
3,COc1ccc(N2CCN(S(=O)(=O)c3ccc(-c4coc(C)n4)cc3)CC2)cc1,inactive
4,Cc1ccccc1CNC(=O)C(=O)NCC(c1cccs1)S(=O)(=O)c1cccs1 (stereo not drawn),inactive
5,CCc1ccc(NC(=O)c2sc3nc4c(cc3c2N)CN(CC)CC4)cc1,inactive
6,CCOCCCn1c(SCC(=O)Nc2ccc(CC)cc2)nc2ccccc2c1=O,inactive
7,O=C(CCc1nc(CN2CCN(S(=O)(=O)c3ccc(Cl)cc3)CC2)no1)N1CCCCC1,inactive
8,CCn1c(C)c(C)c2cc(C(=O)NCCc3cc(OC)ccc3OC)ccc21,inactive
9,CCOc1ccc(C(=O)/C=C/c2cn(CC(O)CN3CCCCCC3)c3ccccc23)cc1 (stereo not drawn),inactive
10,Cc1cccc(NC(=O)C2CCN(S(=O)(=O)c3c(C)noc3/C=C/c3ccco3)CC2)c1,inactive
11,c1ccc2c(NC3C4CC5CC(C4)CC3C5)nc(N3CCOCC3)nc2c1 (stereo not drawn),inactive
12,O=C(CCc1nc(CN2CCN(S(=O)(=O)c3ccc(Br)cc3)CC2)no1)N1CCCCC1,inactive
13,CCc1ccc(NC(=O)c2cc3c(=O)n(Cc4cccnc4)ccc3nc2C)cc1,inactive
14,Cc1ccc(CN2CCc3nc(N4CCN(C)CC4)ncc3C2)cc1,inactive
15,CCOc1ccc(NC(=O)CCc2c(C)nn(-c3ccc(N4CCCC4)nn3)c2C)cc1,inactive
16,COc1ccc(NC(=O)CSc2nccn2Cc2ccc3c(c2)OCO3)cc1,inactive
17,CN1CCN(c2oc(-c3ccc(COc4ccc(Cl)cc4)o3)nc2C#N)CC1,inactive
18,Cc1cc(OCC(=O)NCC2(N(C)C)CCCCC2)cc(C)c1Cl,inactive
19,CCCCc1nn2c(=O)cc(COC(=O)c3ccc(NC(=O)c4ccccc4C)cc3)nc2s1,inactive
20,CCC(=O)N1CCc2cc(S(=O)(=O)NC(C(=O)NCCc3ccc(C)cc3)C(C)C)ccc21 (stereo not drawn),inactive
21,Cc1nc2nc(NCc3cccc(Br)c3)[nH]n2c(=O)c1Cc1ccccc1,inactive
22,COc1ccc(-c2cccc(NS(=O)(=O)c3cc(C)c(OC)c(C)c3C)c2)nn1,inactive
23,CCOC(=O)c1scc(-c2ccccc2)c1S(=O)(=O)Nc1ccccc1F,inactive
